# Results: the supplement of paper PMC6089552
# Among all 3,200 compounds or so, about 300 (9.4%) showed activity. The sample holds actives, similar compounds and a random draw of the others, so the mix is not that of the screen. Unmarked numbers belong to inactive results.
# System: A673/TR/shEF
# Assay: cell viability (LOESS-normalised, relative to median of negative controls) (log2 ratio); higher = more viable cells (less compound effect), active = hit call of the paper (over 3 MAD below the median)
# Settings: treatment time: 72 h
# Summary of the method: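 A673/TR/shEF Ewing sarcoma cells were plated at 1,500 per well in 384-well plates and cultured with or without doxycycline, added 24 h before compounds, to induce EWS-FLI1 shRNA knockdown. Library compounds at two or more concentrations, alongside DMSO controls, were applied for three days. Cell viability was measured by CellTiter-Glo luminescence on an Envision reader. Readings were LOESS-corrected per plate, divided by the median of negative controls and log2-transformed, and hits were wells lying at least three median absolute deviations from the median of all screened wells.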
# [1] = 0.25 µM, library screen: screen1, EWS-FLI1 expression: high (no doxycycline)
# [2] = 0.25 µM, library screen: screen1, EWS-FLI1 expression: low (doxycycline-induced shRNA knockdown)
# [3] = 2.5 µM, library screen: screen1, EWS-FLI1 expression: high (no doxycycline)
# [4] = 2.5 µM, library screen: screen1, EWS-FLI1 expression: low (doxycycline-induced shRNA knockdown)
# [5] = 0.103 µM, library screen: screen3, EWS-FLI1 expression: high (no doxycycline)
# [6] = 0.103 µM, library screen: screen3, EWS-FLI1 expression: low (doxycycline-induced shRNA knockdown)
# [7] = 0.308 µM, library screen: screen3, EWS-FLI1 expression: high (no doxycycline)
# [8] = 0.308 µM, library screen: screen3, EWS-FLI1 expression: low (doxycycline-induced shRNA knockdown)
# [9] = 0.926 µM, library screen: screen3, EWS-FLI1 expression: high (no doxycycline)
# [10] = 0.926 µM, library screen: screen3, EWS-FLI1 expression: low (doxycycline-induced shRNA knockdown)
# [11] = 2.8 µM, library screen: screen3, EWS-FLI1 expression: high (no doxycycline)
# [12] = 2.8 µM, library screen: screen3, EWS-FLI1 expression: low (doxycycline-induced shRNA knockdown)
# [13] = 8.3 µM, library screen: screen3, EWS-FLI1 expression: high (no doxycycline)
# [14] = 8.3 µM, library screen: screen3, EWS-FLI1 expression: low (doxycycline-induced shRNA knockdown)
# [15] = 25 µM, library screen: screen3, EWS-FLI1 expression: high (no doxycycline)
# [16] = 25 µM, library screen: screen3, EWS-FLI1 expression: low (doxycycline-induced shRNA knockdown)
# [17] = 0.25 µM, library screen: screen2, EWS-FLI1 expression: high (no doxycycline)
# [18] = 0.25 µM, library screen: screen2, EWS-FLI1 expression: low (doxycycline-induced shRNA knockdown)
# [19] = 2.5 µM, library screen: screen2, EWS-FLI1 expression: high (no doxycycline)
# [20] = 2.5 µM, library screen: screen2, EWS-FLI1 expression: low (doxycycline-induced shRNA knockdown)
smiles,measurement,setting,value
CC(C)CCC[C@@H](C)[C@H]1CC[C@H]2C3=CC[C@H]4C[C@@H](O)CC[C@]4(C)[C@H]3CC[C@]12C,cell viability (log2),[1],-0.0717
same,cell viability (log2),[2],-0.021
same,cell viability (log2),[3],0.0758
same,cell viability (log2),[4],0.0695
C[C@H]1COC2=C1C(=O)C(=O)c1c2ccc2c1CCCC2(C)C,cell viability (log2),[5],0.0338
same,cell viability (log2),[6],0.0754
same,cell viability (log2),[7],0.0526
same,cell viability (log2),[8],0.0683
same,cell viability (log2),[9],0.0196
same,cell viability (log2),[10],0.0264
same,cell viability (log2),[11],-0.0315
same,cell viability (log2),[12],-0.0274
same,cell viability (log2),[13],0.0932
same,cell viability (log2),[14],-0.035
same,cell viability (log2),[15],-0.196 (active)
same,cell viability (log2),[16],-0.308 (active)
CCN1CCC[C@H]1CNC(=O)c1c(OC)ccc(I)c1O,cell viability (log2),[17],0.251
same,cell viability (log2),[18],0.174
same,cell viability (log2),[19],0.0364
same,cell viability (log2),[20],0.15
Cc1ccsc1C=C1SC(=S)N(CC(=O)O)C1=O,cell viability (log2),[1],0.0973
same,cell viability (log2),[2],0.0799
same,cell viability (log2),[3],0.133
same,cell viability (log2),[4],0.152
C=CCN1C(=O)/C(=C2\SC(=S)N(c3c(C)n(C)n(-c4ccccc4)c3=O)C2=O)c2ccccc21,cell viability (log2),[1],-0.0187
same,cell viability (log2),[2],-0.00404
same,cell viability (log2),[3],0.0713
same,cell viability (log2),[4],-0.0309
OCC(O)C1NCC(O)C1O (centres undefined),cell viability (log2),[17],0.0417
same,cell viability (log2),[18],0.103
same,cell viability (log2),[19],0.000766
same,cell viability (log2),[20],0.0189
Cc1cc(N)c2ccccc2[n+]1CCCCCCCCCC[n+]1c(C)cc(N)c2ccccc21,cell viability (log2),[1],0.139
same,cell viability (log2),[2],0.0436
same,cell viability (log2),[17],0.122
same,cell viability (log2),[18],0.0489
same,cell viability (log2),[3],-1.46 (active)
same,cell viability (log2),[4],-0.54 (active)
same,cell viability (log2),[19],-0.865 (active)
same,cell viability (log2),[20],-0.463 (active)
CC[C@H]1C(=O)OC[C@@H]1Cc1cccn1C,cell viability (log2),[1],0.154
same,cell viability (log2),[2],0.0128
same,cell viability (log2),[3],0.143
same,cell viability (log2),[4],0.0953
CC12CCCC(O)(C1)C1CC(C)(C)C1CC2 (centres undefined),cell viability (log2),[1],0.066
same,cell viability (log2),[2],-0.02
same,cell viability (log2),[3],0.0972
same,cell viability (log2),[4],0.0732
Oc1ccc([C@@H]2Oc3ccc(O)cc3[C@@H]3CCC[C@@H]32)cc1,cell viability (log2),[5],-0.0128
same,cell viability (log2),[6],0.0648
same,cell viability (log2),[7],-0.0264
same,cell viability (log2),[8],-0.0313
same,cell viability (log2),[9],-0.0384
same,cell viability (log2),[10],0.0122
same,cell viability (log2),[11],-0.0259
same,cell viability (log2),[12],0.00446
same,cell viability (log2),[13],-0.0456
same,cell viability (log2),[14],0.0022
same,cell viability (log2),[15],-0.181 (active)
same,cell viability (log2),[16],-0.0464
Oc1ccc2c(c1)OC[C@H]1c3cc4c(cc3O[C@@H]21)OCO4,cell viability (log2),[1],0.0543
same,cell viability (log2),[2],-0.104
same,cell viability (log2),[3],0.119
same,cell viability (log2),[4],0.0894
Oc1ccc([C@H]2Oc3cc(O)cc(O)c3C[C@H]2O)cc1,cell viability (log2),[1],0.0303
same,cell viability (log2),[2],-0.000667
same,cell viability (log2),[3],0.0839
same,cell viability (log2),[4],-0.00856
COc1cc(CN2CCN(Cc3cccc(OC)c3OC)CC2)c([N+](=O)[O-])cc1OC,cell viability (log2),[1],0.00876
same,cell viability (log2),[2],0.0541
same,cell viability (log2),[3],0.119
same,cell viability (log2),[4],-0.0278
CC1(C)OC(=O)CC(O)[C@@]2(C)C1CC(=O)[C@]1(C)C2CCC2(C)C(c3ccoc3)OC(=O)[C@H]3O[C@]321 (some centres undefined),cell viability (log2),[1],0.0277
same,cell viability (log2),[2],0.0481
same,cell viability (log2),[3],0.0671
same,cell viability (log2),[4],0.0691
C[C@]12CCC3c4ccc(OC(=O)CCC(=O)O)cc4CCC3C1CCC2=O (some centres undefined),cell viability (log2),[1],0.126
same,cell viability (log2),[2],0.0832
same,cell viability (log2),[3],0.102
same,cell viability (log2),[4],0.0823
C=C/C(C)=C\C[C@@H]1[C@@]2(C)CCCC(C)(C)[C@@H]2CC[C@@]1(C)O,cell viability (log2),[1],0.0522
same,cell viability (log2),[2],0.0309
same,cell viability (log2),[3],0.126
same,cell viability (log2),[4],0.0611
C[C@]12CCC3c4ccc(OS(=O)(=O)O)cc4CCC3C1CC[C@H]2O (some centres undefined),cell viability (log2),[1],0.0646
same,cell viability (log2),[2],0.0512
same,cell viability (log2),[3],0.0988
same,cell viability (log2),[4],0.092
COc1cc2c(cc1O)CC[C@@H]1[C@@H]2CC[C@]2(C)[C@@H](O)CC[C@@H]12,cell viability (log2),[5],0.0202
same,cell viability (log2),[6],0.0975
same,cell viability (log2),[17],0.11
same,cell viability (log2),[18],0.04
same,cell viability (log2),[7],0.0934
same,cell viability (log2),[8],0.0693
same,cell viability (log2),[9],-0.0172
same,cell viability (log2),[10],0.0926
same,cell viability (log2),[19],0.0437
same,cell viability (log2),[20],0.0893
same,cell viability (log2),[11],0.045
same,cell viability (log2),[12],0.00908
same,cell viability (log2),[13],-0.104
same,cell viability (log2),[14],-0.0169
same,cell viability (log2),[15],-1.25 (active)
same,cell viability (log2),[16],-0.177 (active)
